Data taken from PubChem BioAssay.
Where “and” joins values, the source holds several entries; their conditions need not be identical. Equal values may be shown once. Records with an inconclusive call do not appear. Calls of active or inactive are those of the source.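 The calls were made as follows, unless noted: active = normalized viability below 100% at a tested concentration; inactive = the rest.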

Assays:
[1] = viability loss in pontine glioma line – cell-based, SU-DIPG-XVII, MIPE5.0, CellTiter-Glo, qHTS, dose response (AID 1347060; cut-off not given, nearly all actives have AC50 up to about 26 µM;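 as to AC50: cells exposed to compound for 48 hours before viability readout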); details: CellTiter-Glo ATP luminescence
[2] = viability loss in pontine glioma line – cell-based, SU-DIPG-XIII, MIPE4.0, CellTiter-Glo, qHTS, dose response (AID 1347061; cut-off not given, nearly all actives have AC50 up to about 37 µM;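 also: cells exposed to compound for 48 hours before readout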); details: CellTiter-Glo ATP luminescence
[3] = viability loss in pontine glioma line – cell-based, JHH-DIPG-1, MIPE4.0, CellTiter-Glo, qHTS, dose response (AID 1347062; cut-off not given, nearly all actives have AC50 up to about 27 µM;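 as to AC50: cells exposed to compound for two days before readout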); details: JHH-DIPG-1 viability, CellTiter-Glo ATP luminescence
[4] = viability loss in pontine glioma line – cell-based, SU-DIPG-IV, MIPE4.0, CellTiter-Glo, qHTS, dose response (AID 1347063; cut-off not given, nearly all actives have AC50 up to about 30 µM;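 also: compound exposure lasted 48 hours before the viability readout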); details: CellTiter-Glo ATP luminescence
[5] = viability loss in pontine glioma line – cell-based, SU-DIPG-XXV, MIPE5.0, CellTiter-Glo, qHTS, dose response (AID 1347065; cut-off not given, nearly all actives have AC50 up to about 26 µM;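 also: cells exposed to compound for 48 hours before ATP readout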); details: CellTiter-Glo ATP luminescence
[6] = growth inhibition of DIPG cells – cell-based, MIPE4.0 library, CellTiter-Glo luminescence, qHTS (AID 1347066; cut-off not given, nearly all actives have AC50 up to about 30 µM;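 also: cells exposed to compound for 48 hours before readout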); details: SU-DIPG-VI viability, CellTiter-Glo ATP luminescence
[7] = JHH-DIPG-1 glioma cell viability, MIPE5.0 library, CellTiter-Glo luminescence, qHTS (AID 1347067; cut-off not given, nearly all actives have AC50 up to about 26 µM;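 also: cells exposed to compound for 48 hours before readout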); details: JHH-DIPG-1 glioma viability, CellTiter-Glo ATP luminescence
[8] = viability loss with induced miR-34 in A549 – imaging, A549 dox-inducible miR-34, nuclei and caspase counts, primary screen (AID 1347080;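 active = compounds whose cell count with miR-34 switched on is under 0.7 times the count with it off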); details: A549 miR-34 inducible, Hoechst nuclei count, 48 h
[9] = compounds altering HSF1 focus formation in cells – imaging, Selleck Cancer Library (AID 1347162; in the data active = plate-normalised HSF1 focus index below about 0.46); details: human cells, HSF1 nuclear foci imaging, at 10 µM; SSMD: measured here: HSF1 foci SSMD mean; cell count: measured here: cell number; plate-normalised HSF1 focus index: stronger effect = lower value
[10] = MELAS cybrid and Rieske KO viability enhancers – cell-based, MELAS cybrids, Rieske KO mouse fibroblasts, CellTiter-Glo, primary screen (AID 1508586;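 active = mean z-score across replicates of 1.96 or higher in either the MELAS or the Rieske mutant cell line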;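 also: z relative to plate mean and SD of compound and empty wells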); details: low glucose
[11] = drug combination growth inhibition, ovarian cancer – cell-based, oncology-focused library, rucaparib conditional, profiling panel (AID 1508598); details: patient-derived ovarian cancer cells, CellTiter-Glo viability, 144 h, stronger effect = lower value
[12] = growth inhibition, single agent or in combination, cell-based, chromothripsis tumors, cisplatin or BGB combos (AID 1671449; in the data active = inhibition above about 80%;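 also: cells exposed for 96 hours; 0% = vehicle DMSO and 100% = killing by high DMSO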); details: LFS_MB_P medulloblastoma cells
[13] = growth inhibition, single agent and combos, cell-based, chromothripsis tumors, cisplatin or BGB combos (AID 1671450; in the data active = inhibition above about 80%;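 also: cells exposed to compound for four days; 0% = vehicle DMSO and 100% = cell killing by high DMSO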); details: HDN33 neuroblastoma cells, stronger effect = higher value
[14] = growth inhibition, single agents and combos, ICB984, cell-based, cisplatin or BGB combos, synergistic combos for chromothripsis tumors (AID 1671451; call rule not given here;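 also: cells exposed for 96 hours before readout; 0% = vehicle DMSO and 100% = killing by high DMSO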); details: ICB984 medulloblastoma cells, drug combinations, stronger effect = higher value
[15] = growth inhibition, single agents and combos, HTB85, cell-based, BGB or cisplatin IC20 combos, synergistic combos for chromothripsis tumors (AID 1671453; in the data active = inhibition above about 80%;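 also: cells exposed for 96 hours before readout; 0% = vehicle DMSO and 100% = high DMSO killing control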); details: HTB85 osteosarcoma cells, drug combinations, stronger effect = higher value
[16] = growth inhibition, MDA-MB-436, cell-based, BGB or cisplatin combos, synergistic combos for chromothripsis tumors (AID 1671458; call rule not given here;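 also: cells exposed for 96 hours; 0% = vehicle DMSO and 100% = killing by high DMSO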); details: MDA-MB-436 breast carcinoma growth inhibition, drug combinations, stronger effect = higher value
[17] = BT084 cell growth, single and combined drugs, ICGC_MB145, cisplatin and BGB IC40 combos (AID 1671461; in the data active = inhibition above about 80%;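 also: cells exposed to drugs for 96 hours; 0% = vehicle DMSO and 100% = high DMSO full killing control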); details: BT084 medulloblastoma cells, drug combinations, stronger effect = higher value
[18] = RCMB18 cell growth, single agent and combined, cisplatin and BGB IC40 combos (AID 1671462; in the data active = inhibition above about 80%;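 also: cells exposed to compound for four days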); details: RCMB18 medulloblastoma cells, stronger effect = higher value
[19] = growth inhibition of DIPG cells – cell-based, MIPE5.0 library, qHTS (AID 1347068; cut-off not given, nearly all actives have IC50 up to about 30 µM); details: SU-DIPG-XXV viability
[20] = stronger effect = lower value, cell number ratio, induced over uninduced
[21] = measured here: relative caspase fold change +Dox/-Dox
[22] = measured here: total cells with miR-34 induction, stronger effect = lower value
[23] = measured here: total cells without miR-34 induction
[24] = MELAS cybrid survival, CellTiter-Glo 48 h, stronger effect = higher value
[25] = Rieske KO mouse fibroblast survival, CellTiter-Glo 72 h

CN(C)Cc1c(C(=O)NCCOc2ccc(C(=O)NO)cc2)oc2ccccc12
AC50 [1]: 4.17 µM (active) | AC50 [2]: 4.69 µM (active) | AC50 [3]: 935 nM (active) | AC50 [4]: 3.32 µM (active) | AC50 [5]: 833 nM (active) | AC50 [6]: 2.96 µM (active) | AC50 [7]: 934 nM (active) | fold change [8, 20]: 1.4 (inactive) | fold change [8, 21]: 0.9 | cell count [8, 22]: 1280 | cell count [8, 23]: 916 | SSMD [9]: 0.722 | cell count [9]: 7540 | plate-normalised HSF1 focus index [9]: 1.05 (inactive) | z-score [10, 24]: 0.162 (inactive) | z-score [10, 25]: -1.7 | viability ([11]; at 0.000305 µM, OCI-C5x cells, with rucaparib 10 µM, 100% = cells with rucaparib alone): 130% (inactive) | viability ([11]; at 0.000305 µM, OCI-C5x cells, without rucaparib): 128% (inactive) | viability ([11]; at 0.000305 µM, OCI-P5x cells, with rucaparib 20 µM, 100% = cells with rucaparib alone): 105% (inactive) | viability ([11]; at 0.000305 µM, OCI-P5x cells, without rucaparib): 104% (inactive) | viability ([11]; at 0.00122 µM, OCI-C5x cells, with rucaparib 10 µM, 100% = cells with rucaparib alone): 129% (inactive) | viability ([11]; at 0.00122 µM, OCI-C5x cells, without rucaparib): 123% (inactive) | viability ([11]; at 0.00122 µM, OCI-P5x cells, with rucaparib 20 µM, 100% = cells with rucaparib alone): 103% (inactive) | viability ([11]; at 0.00122 µM, OCI-P5x cells, without rucaparib): 104% (inactive) | viability ([11]; at 0.00488 µM, OCI-C5x cells, with rucaparib 10 µM, 100% = cells with rucaparib alone): 144% (inactive) | viability ([11]; at 0.00488 µM, OCI-C5x cells, without rucaparib): 128% (inactive) | viability ([11]; at 0.00488 µM, OCI-P5x cells, with rucaparib 20 µM, 100% = cells with rucaparib alone): 97.2% (active) | viability ([11]; at 0.00488 µM, OCI-P5x cells, without rucaparib): 101% (inactive) | viability ([11]; at 0.0195 µM, OCI-C5x cells, with rucaparib 10 µM, 100% = cells with rucaparib alone): 118% (inactive) | viability ([11]; at 0.0195 µM, OCI-C5x cells, without rucaparib): 131% (inactive) | viability ([11]; at 0.0195 µM, OCI-P5x cells, with rucaparib 20 µM, 100% = cells with rucaparib alone): 81.2% (active) | viability ([11]; at 0.0195 µM, OCI-P5x cells, without rucaparib): 97.1% (active) | viability ([11]; at 0.0781 µM, OCI-C5x cells, with rucaparib 10 µM, 100% = cells with rucaparib alone): 121% (inactive) | viability ([11]; at 0.0781 µM, OCI-C5x cells, without rucaparib): 138% (inactive) | viability ([11]; at 0.0781 µM, OCI-P5x cells, with rucaparib 20 µM, 100% = cells with rucaparib alone): 91.6% (active) | viability ([11]; at 0.0781 µM, OCI-P5x cells, without rucaparib): 104% (inactive) | viability ([11]; at 0.313 µM, OCI-C5x cells, with rucaparib 10 µM, 100% = cells with rucaparib alone): 123% (inactive) | viability ([11]; at 0.313 µM, OCI-C5x cells, without rucaparib): 132% (inactive) | viability ([11]; at 0.313 µM, OCI-P5x cells, with rucaparib 20 µM, 100% = cells with rucaparib alone): 69.9% (active) | viability ([11]; at 0.313 µM, OCI-P5x cells, without rucaparib): 79.9% (active) | viability ([11]; at 1.25 µM, OCI-C5x cells, with rucaparib 10 µM, 100% = cells with rucaparib alone): 135% (inactive) | viability ([11]; at 1.25 µM, OCI-C5x cells, without rucaparib): 150% (inactive) | viability ([11]; at 1.25 µM, OCI-P5x cells, with rucaparib 20 µM, 100% = cells with rucaparib alone): 82.3% (active) | viability ([11]; at 1.25 µM, OCI-P5x cells, without rucaparib): 77.6% (active) | viability ([11]; at 5 µM, OCI-C5x cells, with rucaparib 10 µM, 100% = cells with rucaparib alone): 8.92% (active) | viability ([11]; at 5 µM, OCI-C5x cells, without rucaparib): 7.82% (active) | viability ([11]; at 5 µM, OCI-P5x cells, with rucaparib 20 µM, 100% = cells with rucaparib alone): 5.56% (active) | viability ([11]; at 5 µM, OCI-P5x cells, without rucaparib): 34% (active) | inhibition ([12]; at 0.5 µM, stronger effect = higher value): 21.6% (inactive) | inhibition ([12]; measured here: combination with BGB IC20, at 0.005 µM): -27.6% | inhibition ([12]; measured here: combination with BGB IC40, at 0.005 µM): -6.96% | inhibition ([12]; measured here: combination with BGB IC40, at 0.05 µM): 9.02% | inhibition ([12]; measured here: combination with cisplatin, at 0.5 µM, stronger effect = higher value): 46.7% | inhibition ([12]; measured here: combination with cisplatin, at 5 µM, stronger effect = higher value): 110% | inhibition ([13]; BGB combo, at 5 µM): 99.4% | inhibition ([13]; at 0.5 µM): 78.8% (inactive) | inhibition ([13]; cisplatin combo, at 5 µM): 99.8% | inhibition ([13]; measured here: with BGB IC20 combination, at 0.5 µM): 69% | inhibition ([13]; measured here: with cisplatin IC20 combination, at 0.5 µM): 82.8% | inhibition ([13]; single agent, at 5 µM): 99.8% | inhibition ([14]; BGB IC20 combo, at 0.005 µM): 27.4% | inhibition ([14]; BGB IC40 combo, at 0.005 µM): 31.8% | inhibition ([14]; BGB IC40 combo, at 0.05 µM): 93.6% | inhibition ([14]; at 0.5 µM): -23.7% (inactive) | inhibition ([14]; cisplatin combo, at 0.05 µM): 93.4% | inhibition ([14]; cisplatin combo, at 0.5 µM): -34.8% | inhibition ([14]; cisplatin combo, at 5 µM): -32% | inhibition ([14]; measured here: 5 uM single agent, at 5 µM): -19.3% | inhibition ([15]; at 0.5 µM): 87.5% (active) | inhibition ([15]; measured here: with BGB IC20, at 0.5 µM): 87.4% | inhibition ([15]; measured here: with BGB IC20, at 5 µM): 99.8% | inhibition ([15]; measured here: with cisplatin IC20, at 0.5 µM): 90.7% | inhibition ([15]; measured here: with cisplatin IC20, at 5 µM): 99.9% | inhibition ([15]; single agent, at 5 µM): 99.8% | inhibition ([16]; at 0.5 µM): 43.7% (inactive) | inhibition ([16]; measured here: BGB combination, at 0.5 µM): 36% | inhibition ([16]; measured here: BGB combination, at 5 µM): 60% | inhibition ([16]; measured here: cisplatin combination, at 0.5 µM): 42% | inhibition ([16]; measured here: cisplatin combination, at 5 µM): 69.4% | inhibition ([17]; at 0.5 µM): 52% (inactive) | inhibition ([17]; cisplatin combination, at 0.5 µM): 79.4% | inhibition ([17]; cisplatin combination, at 5 µM): 101% | inhibition ([17]; measured here: BGB IC40 combination 0.05 uM, at 0.05 µM): 30.2% | inhibition ([17]; single agent, at 5 µM): 108% | inhibition ([18]; at 0.5 µM): 47.1% (inactive) | inhibition ([18]; cisplatin combo, at 5 µM): 96.9% | inhibition ([18]; measured here: BGB IC40 combination, at 0.05 µM): 20.1% | inhibition ([18]; measured here: combination with cisplatin, at 0.5 µM): 58.8% | inhibition ([18]; single agent, at 5 µM): 92.2%

O=C(CN1C(=O)C2(CCCC2)NC[C@H]1c1cc(F)cc(F)c1)Nc1ccc2c(c1)C[C@@]1(C2)C(=O)Nc2ncccc21
outcome [1]: inactive | outcome [2]: inactive | outcome [3]: inactive | outcome [4]: inactive | outcome [5]: inactive | outcome [6]: inactive | outcome [7]: inactive | outcome [19]: inactive

NC(=O)c1cccc(-c2cccc(OC(=O)NC3CCCCC3)c2)c1
outcome [1]: inactive | outcome [2]: inactive | outcome [3]: inactive | outcome [4]: inactive | outcome [5]: inactive | outcome [6]: inactive | outcome [7]: inactive | outcome [19]: inactive | fold change [8, 20]: 1.39 (inactive) and 0.902 (inactive) | fold change [8, 21]: 1.45 and 0.843 | cell count [8, 22]: 5620 and 8620 | cell count [8, 23]: 4040 and 9560 | z-score [10, 24]: -0.288 (inactive) | z-score [10, 25]: -0.11
